Measured values taken from PubChem BioAssay.
Active and inactive are the calls of the source.

Tests used:
[1] = small molecules captured by biotinylated probe aFSTL3 – biochemical, small-molecule microarray, fluorescence 635/667, stem cell growth factor project, primary screen (AID 1064); settings: higher = more signal;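 further: measures binding of the biotinylated anti-FSTL3 antibody to printed compounds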
[2] = binders from COS7 lysate, DM2A8 probe, primary screen, torsin A project, cell lysate, small-molecule microarray, fluorescence 635/667 (AID 1065); settings: higher = more signal, COS7 lysate expressing mutant human TOR1A
[3] = small molecules captured by biotinylated probe aFGF2 – biochemical, small-molecule microarray, fluorescence 635/667, stem cell growth factor project, primary screen (AID 1067); settings: higher = more signal;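 further: measures binding of biotinylated aFGF2 protein to printed compounds on slides; z-score merges feature fluorescence and signal-to-noise across triplicate slides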
[4] = small molecules captured by biotinylated probe aFGF10 – biochemical, small-molecule microarray, fluorescence 635/667, stem cell growth factor project, primary screen (AID 1071); settings: higher = more signal;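 further: score merges 667 nm spot intensity and signal to noise from triplicate slides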
[5] = molecular target: Neurogenic locus notch homolog protein 2 (Homo sapiens) (UniProt Q04721); experiment: small molecules binding Notch2 protein – biochemical, small-molecule microarray, 635 nm fluorescence, stem cell growth factors, primary screen (AID 1073); settings: higher = more signal
Chain of Neurogenic locus notch homolog protein 2 (Homo sapiens) (Q04721 whole entry, looked up, canonical isoform): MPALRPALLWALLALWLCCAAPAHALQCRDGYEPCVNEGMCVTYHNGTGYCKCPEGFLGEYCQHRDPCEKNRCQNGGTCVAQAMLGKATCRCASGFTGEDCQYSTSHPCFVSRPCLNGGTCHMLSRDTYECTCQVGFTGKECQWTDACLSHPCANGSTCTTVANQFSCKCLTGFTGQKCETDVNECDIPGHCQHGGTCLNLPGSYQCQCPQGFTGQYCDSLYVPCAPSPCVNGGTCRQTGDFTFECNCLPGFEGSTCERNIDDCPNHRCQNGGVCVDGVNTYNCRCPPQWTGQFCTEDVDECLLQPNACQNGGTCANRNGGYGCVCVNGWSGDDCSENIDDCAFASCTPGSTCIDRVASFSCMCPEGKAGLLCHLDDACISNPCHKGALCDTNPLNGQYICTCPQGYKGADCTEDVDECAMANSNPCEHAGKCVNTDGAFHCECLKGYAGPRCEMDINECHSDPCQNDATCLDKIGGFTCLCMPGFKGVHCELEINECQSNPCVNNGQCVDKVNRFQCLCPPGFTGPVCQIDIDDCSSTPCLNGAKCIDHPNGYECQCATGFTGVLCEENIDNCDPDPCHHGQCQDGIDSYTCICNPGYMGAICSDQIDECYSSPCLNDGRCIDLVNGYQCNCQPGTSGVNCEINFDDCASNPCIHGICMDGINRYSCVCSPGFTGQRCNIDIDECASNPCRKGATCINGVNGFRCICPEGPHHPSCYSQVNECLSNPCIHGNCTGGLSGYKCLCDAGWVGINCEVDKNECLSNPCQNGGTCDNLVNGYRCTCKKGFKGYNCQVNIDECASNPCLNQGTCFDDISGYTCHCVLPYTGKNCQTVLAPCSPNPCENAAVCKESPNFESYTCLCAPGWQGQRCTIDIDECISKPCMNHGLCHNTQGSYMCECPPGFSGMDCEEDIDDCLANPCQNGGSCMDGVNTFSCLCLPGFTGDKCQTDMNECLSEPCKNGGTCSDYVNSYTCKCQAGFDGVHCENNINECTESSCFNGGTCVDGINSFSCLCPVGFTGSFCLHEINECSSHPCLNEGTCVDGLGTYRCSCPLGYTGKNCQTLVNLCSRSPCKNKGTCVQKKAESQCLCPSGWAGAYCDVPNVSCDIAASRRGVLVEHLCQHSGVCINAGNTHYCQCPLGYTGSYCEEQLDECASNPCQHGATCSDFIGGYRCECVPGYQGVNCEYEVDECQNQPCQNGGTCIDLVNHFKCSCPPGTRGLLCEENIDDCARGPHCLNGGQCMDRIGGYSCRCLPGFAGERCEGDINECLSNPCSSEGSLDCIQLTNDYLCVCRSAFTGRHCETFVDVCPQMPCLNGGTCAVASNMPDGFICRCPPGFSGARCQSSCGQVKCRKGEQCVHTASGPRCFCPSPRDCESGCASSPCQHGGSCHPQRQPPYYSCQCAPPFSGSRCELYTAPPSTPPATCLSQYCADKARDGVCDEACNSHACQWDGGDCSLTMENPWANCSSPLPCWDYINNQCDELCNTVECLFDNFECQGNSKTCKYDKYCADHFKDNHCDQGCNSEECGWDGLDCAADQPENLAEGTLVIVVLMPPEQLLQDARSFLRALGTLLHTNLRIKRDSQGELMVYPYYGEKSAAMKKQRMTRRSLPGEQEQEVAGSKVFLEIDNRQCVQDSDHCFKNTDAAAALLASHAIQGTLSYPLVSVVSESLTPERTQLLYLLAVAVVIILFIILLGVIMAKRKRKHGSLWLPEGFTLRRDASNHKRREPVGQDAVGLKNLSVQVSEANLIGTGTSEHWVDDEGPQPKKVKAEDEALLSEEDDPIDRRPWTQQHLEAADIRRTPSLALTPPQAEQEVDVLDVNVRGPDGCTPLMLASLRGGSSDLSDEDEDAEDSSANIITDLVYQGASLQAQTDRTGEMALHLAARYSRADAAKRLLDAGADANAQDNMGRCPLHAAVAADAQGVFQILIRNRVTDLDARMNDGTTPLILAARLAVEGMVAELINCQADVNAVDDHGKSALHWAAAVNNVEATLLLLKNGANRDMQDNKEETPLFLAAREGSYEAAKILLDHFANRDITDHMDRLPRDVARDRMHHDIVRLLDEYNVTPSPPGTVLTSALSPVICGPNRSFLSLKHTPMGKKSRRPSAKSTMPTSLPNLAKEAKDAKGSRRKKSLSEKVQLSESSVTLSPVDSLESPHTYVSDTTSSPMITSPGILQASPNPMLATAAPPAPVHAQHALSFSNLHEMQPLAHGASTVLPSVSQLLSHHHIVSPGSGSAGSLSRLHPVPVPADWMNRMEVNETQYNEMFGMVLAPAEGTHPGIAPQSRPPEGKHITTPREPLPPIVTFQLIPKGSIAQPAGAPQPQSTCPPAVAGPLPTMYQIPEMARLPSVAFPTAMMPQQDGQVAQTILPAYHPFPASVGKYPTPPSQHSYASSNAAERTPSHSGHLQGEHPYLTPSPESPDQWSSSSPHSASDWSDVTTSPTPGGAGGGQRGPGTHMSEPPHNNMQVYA

[6] = molecular target: Pro-neuregulin-1, membrane-bound isoform (Homo sapiens) (UniProt Q02297); experiment: small molecules binding neuregulin-1 protein – biochemical, small-molecule microarray, fluorescence 635/667, psychiatric disease protein project, primary screen (AID 1075); settings: NRG1 binding, 635 nm fluorescence, higher = more signal;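 further: score combines 667 nm spot fluorescence with signal to noise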
Chain of Pro-neuregulin-1, membrane-bound isoform (Homo sapiens) (Q02297 whole entry, looked up, the tested form may be a part, canonical isoform): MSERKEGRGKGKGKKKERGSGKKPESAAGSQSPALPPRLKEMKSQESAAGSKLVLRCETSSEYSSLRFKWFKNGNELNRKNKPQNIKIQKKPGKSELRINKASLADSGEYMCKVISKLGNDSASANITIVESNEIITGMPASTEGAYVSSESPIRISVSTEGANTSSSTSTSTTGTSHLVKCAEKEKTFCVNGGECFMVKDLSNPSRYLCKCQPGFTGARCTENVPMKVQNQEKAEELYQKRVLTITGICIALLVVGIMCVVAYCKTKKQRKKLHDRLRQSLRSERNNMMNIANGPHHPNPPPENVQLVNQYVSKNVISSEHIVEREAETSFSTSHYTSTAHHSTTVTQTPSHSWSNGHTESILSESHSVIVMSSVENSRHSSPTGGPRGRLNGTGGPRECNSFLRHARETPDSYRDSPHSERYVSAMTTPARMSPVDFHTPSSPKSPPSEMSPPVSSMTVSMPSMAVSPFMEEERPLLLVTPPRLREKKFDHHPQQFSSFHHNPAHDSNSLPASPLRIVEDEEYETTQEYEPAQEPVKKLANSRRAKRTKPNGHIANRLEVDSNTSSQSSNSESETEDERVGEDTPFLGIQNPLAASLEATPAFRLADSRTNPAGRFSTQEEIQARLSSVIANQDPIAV

[7] = system: Neuregulin-1 EGF-like domain; experiment: small molecules binding NRG1 EGF domain – biochemical, small-molecule microarray, 635 nm fluorescence, primary screen (AID 1081); settings: higher = more signal;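 further: binding of the protein to compounds printed on small-molecule microarray slides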
[8] = FRG1 expression reporter modulators in myotubes – cell-based, C2C12 myotubes, firefly/Renilla luciferase, luminescence, FRG1 inhibition for FSHD, primary screen (AID 1084); settings: FRG1 promoter luciferase, higher = more signal, called active from +8 up or from −8 down
[9] = small molecules captured by biotinylated probe aFST – biochemical, small-molecule microarray, fluorescence 635/667, stem cell growth factor project, primary screen (AID 1086); settings: higher = more signal;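 further: score merges 667 nm fluorescence with signal-to-noise of each printed compound spot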
[10] = binders of probe aHhip on microarray, primary screen, stem cell growth factor project, biochemical, small-molecule microarray, fluorescence 635/667 (AID 1087); settings: higher = more signal;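 further: score merges spot fluorescence at 667nm with spot signal to noise ratio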

Structure (SMILES) | composite z-score [1] | composite z-score [2] | composite z-score [3] | composite z-score [4] | composite z-score [5] | composite z-score [6] | composite z-score [7] | z-score [8] | composite z-score [9] | composite z-score [10]
CCOC(=O)[C@H](Cc1ccccc1)NC(=O)CCC1CC(OC(=O)NCc2cccc3ccccc23)CC2(CCCC(COC(=O)NCCC(C)C)O2)O1 (stereo not given in full) | -0.499 | 0.283 | -0.0895 | 0.0687 | -0.756 | -0.348 | 0.751 | 1.41 (inactive) | -0.219 | -0.0994
O=C(C=Cc1ccc2c(c1)OCO2)c1ccc(F)cc1 | -0.0346 | 0.668 | 0.0173 | 0.3 | -0.207 | -0.204 | -0.0248 | 0.964 (inactive) | 0.348 | -0.0994
CCOC(=O)[C@H](CC(C)C)NC(=O)CCC1CC(OC(=O)NCc2cccc3ccccc23)CC2(CCCC(COC(=O)NCCCN3CCCC3=O)O2)O1 (stereo not given in full) | -0.494 | 0.129 | -0.131 | 0.208 | 0.755 | 0.466 | 0.953 | 1.74 (inactive) | 0.253 | -0.212
COc1ccc(O[C@H]2C=C[C@@H](c3ccccc3)O[C@@H]2CON=C(C)CCN2CCc3nc(-c4ccccc4)c(-c4ccccc4)cc3C2)cc1 | -0.311 | 0.183 | -0.0909 | -0.631 | -0.167 | 0.617 | -0.0088 | 0.282 (inactive) | 0.371 | 0.136
COC(=O)C1=C(C)N(Cc2ccccc2)[C@]23O[C@](C(=O)OC)(C(=O)N2[C@@H]1c1ccccc1)C(C(=O)OC)=C3C(=O)OC | -0.309 | 0.458 | -0.0232 | 1.1 | 0.926 | 0.435 | 1.21 | -1.51 (inactive) | 0.294 | -0.0003
C=CC1=C[C@H](O)[C@@H]2O[C@@H]2C12OCCCO2 | -0.0605 | 0.2 | -0.204 | 0.206 | 0.0754 | 0.122 | 0.35 | 0.293 (inactive) | -0.136 | 0.0274
CC(C)(C)N1C(=O)[C@H]2[C@H]3[C@H](O)[C@H](O)CC(=NOCc4ccccc4)[C@H]3CC[C@H]2C1=O | 1.55 | 0.636 | -0.0006 | -0.0753 | -0.224 | -0.102 | -0.559 | 0.431 (inactive) | 0.687 | -0.119
O=C1C2=CC[C@H]3C(=O)N(c4cccc(Oc5ccccc5)c4)C(=O)[C@H]3[C@H]2[C@H](O)[C@@H]2O[C@H]12 | -0.476 | 0.337 | -0.14 | 0.258 | -0.139 | 0.0597 | 0.129 | -0.492 (inactive) | 0.373 | -0.184
CCOC(=O)CCN1C(=O)[C@H]2[C@H]3[C@H](O)[C@H](O)CC(=NOCC(C)C)[C@H]3CC[C@H]2C1=O | 0.185 | 0.0849 | -0.0232 | 0.125 | -0.131 | -0.312 | 0.176 | 0.813 (inactive) | 0.349 | -0.264
CCOC(=O)[C@H](CC(C)C)NC(=O)CCC1CC(OC(=O)NCc2ccc3c(c2)OCO3)CC2(CCCC(COC(=O)NCCCN3CCCC3=O)O2)O1 (stereo not given in full) | -0.303 | 0.322 | -0.087 | 0.706 | 0.99 | 0.817 | 0.984 | 0.584 (inactive) | 0.465 | -0.0645
CCOC(=O)[C@H](CC(C)C)NC(=O)CCC1CC(OC(=O)NCc2cccc3ccccc23)CC2(CCCC(COC(=O)NCc3ccncc3)O2)O1 (stereo not given in full) | -0.678 | 0.298 | -0.151 | 0.633 | 1.12 | 0.547 | 0.783 | -0.689 (inactive) | 0.407 | -0.236
C[C@H]1Cc2c(COc3ccccc3)nc3c(c2CO1)CN(CCOc1ccccc1)CC3 | -0.762 | 0.665 | -0.0468 | 0.503 | 1.28 | 0.455 | 0.794 | -1.16 (inactive) | 0.0632 | -0.174
CCOC(=O)[C@H](Cc1ccccc1)NC(=O)CCC1CC(OC(=O)NCCc2ccc(F)cc2)CC2(CCCC(COC(=O)NCCOC)O2)O1 (stereo not given in full) | -0.584 | 0.114 | -0.0291 | 0.868 | 1.04 | 0.326 | 1.11 | 0.753 (inactive) | 0.169 | -0.248
COc1cccc([C@H]2Oc3ccc(OC)cc3C(=NOC[C@@H](O)COCc3ccco3)[C@@H]2O)c1 | -0.434 | 0.0488 | -0.158 | -1.12 | -1.29 | -0.984 | -1.7 | -0.765 (inactive) | -0.625 | -0.388
CCOC(=O)CCN1C(=O)[C@H]2[C@H]3[C@H](O)[C@H](O)CC(=NOCc4ccccc4)[C@H]3CC[C@H]2C1=O | 1.08 | -0.164 | -0.121 | 0.11 | 0.206 | -0.188 | -0.368 | -0.0531 (inactive) | 0.494 | -0.236
CC(C)CCN1CCc2nc(COc3ccccc3)c3c(c2C1)CO[C@@H](C)C3 | 0.188 | 0.369 | -0.0819 | 0.0995 | -0.0065 | 0.385 | 0.135 | 0.0476 (inactive) | 0.138 | 0.0623
CO[C@H]1COC(=O)CC=C[C@H](C)[C@@H](OC)COC(=O)[C@H](C)COC(=O)CC=C[C@@H]1C | -0.687 | 1.34 | -0.223 | -0.562 | -0.407 | -0.785 | -0.142 | -0.387 (inactive) | -0.176 | 0.0722
Cc1ccc(S(=O)(=O)n2c3ccccc3c3nnc(C(=O)c4ccccc4)nc32)cc1 | -0.474 | 0.338 | -0.0603 | 0.316 | 0.197 | -0.457 | 0.355 | 49.6 (active) | 0.141 | -0.137
CCCNC(=O)OC[C@H]1O[C@H](CCON=C(C)CCC(=O)OC[C@H]2O[C@H](c3ccccc3)C=C[C@@H]2Oc2ccc(OC)cc2)C=C[C@@H]1Oc1ccc(OC)cc1 | -0.302 | 0.21 | -0.127 | -0.178 | -0.843 | -0.311 | -0.731 | 0.862 (inactive) | 0.0494 | -0.0618
CCN1C(=O)[C@H]2[C@H]3[C@H](O)[C@H](O)CC(=NO[C@@H](C)c4cn([C@H](CO)Cc5ccccc5)nn4)[C@@H]3CC[C@H]2C1=O | -0.687 | 0.387 | -0.0704 | 0.859 | 1.51 | 0.256 | 0.971 | 0.345 (inactive) | 0.759 | -0.226
CO[C@H]1COC(=O)CCC[C@@H](C)[C@H](OC)COC(=O)[C@@H]2CCCN2C(=O)CC=C[C@@H]1C | -0.442 | 2.09 | -0.294 | -0.142 | -0.164 | -0.508 | 0.505 | 0.362 (inactive) | -0.194 | 0.113
CCN1C(=O)[C@@H]2[C@H]3C(=CC[C@@H]2C1=O)C1(OCCCO1)[C@H]1O[C@H]1[C@H]3O | -0.418 | 0.771 | -0.076 | 1.04 | 1.17 | 0.692 | 1.19 | 7.42 (inactive) | 0.404 | -0.236
CCCNC(=O)OC[C@H]1O[C@H](CCON=C(C)CCN2CCCc3nc(C)c(C)cc32)C=C[C@@H]1Oc1ccc(OC)cc1 | -0.0324 | -0.0773 | -0.0611 | 0.552 | 0.661 | 0.639 | 0.685 | -0.46 (inactive) | 0.504 | -0.0994
CC(C)(C)N1C(=O)[C@H]2[C@H]3[C@H](O)[C@H](O)CC(=NO[C@@H]4O[C@H](CO)[C@@H](O)[C@H](O)[C@H]4O)[C@H]3CC[C@H]2C1=O | -0.477 | 0.128 | -0.17 | 0.569 | 0.45 | 0.947 | 0.389 | 0.599 (inactive) | 0.263 | -0.0994
